PubChem BioAssay (Tox21)
Results filed as inconclusive are left out. Calls of active or inactive are those of the source. Calls come from the whole dose curve; as a rule, active = well fitted curve in the direction sought with a large enough effect in the repeat runs; inconclusive = weak or mixed curves; inactive = no such curve, though single readings can be large; an effect the other way counts as inactive or inconclusive.

Assays:
[1] = qHTS RealTime-Glo MT Cell Viability Assay in HEK293 cells - 16 hour (AID 1224872); note: nearly all actives have a fitted effect of over 50% in size; note: potency is the fitted concentration of half-maximal effect
Procedure, shortened: (§1)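 Viability tracked continuously by luminescence as live cells reduce a prosubstrate for NanoLuc; HEK293 cells preincubated 5 h, compound-treated at 37 C, and read at 0, 8, 16, 24, 32 and 40 h.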

[2] = qHTS RealTime-Glo MT Cell Viability Assay in HepG2 cells - 8 hour (AID 1224873); note: nearly all actives have a fitted effect of over 55% in size
Procedure, shortened: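 HepG2 cells (600/well) mixed with RealTime-Glo MT reagent, settled 5 h at 37 C/5% CO2 before compound addition. Nonlytic NanoLuc luminescence from viable-cell prosubstrate reduction read repeatedly during 40 h treatment at 37 C.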

[3] = qHTS RealTime-Glo MT Cell Viability Assay in HEK293 cells - 40 hour (AID 1224874); conditions: RealTime-Glo luminescence; max response: active compounds read low; note: nearly all actives have a fitted effect of over 50% in size; note: potency is the fitted concentration of half-maximal effect
Procedure, shortened: (§2)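 Cells were seeded together with NanoLuc luciferase and a prosubstrate that viable cells reduce to a luciferase substrate. After a 5 h incubation at 37 C/5% CO2, compounds were added and luminescence was measured repeatedly during 40 h of treatment.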

[4] = A CellTox Green Cytotoxicity Assay to monitor cytotoxicity in HEK293 cells - 24 hour (AID 1224875); note: series mostly up to about 77 µM; nearly all actives have a fitted effect of over 45% in size
Procedure, shortened: (§3)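 Nonlytic real-time cytotoxicity: HEK293 + CellTox Green reagent plated, 5 h preincubation, pintool compound addition (23 nL in DMSO), 37 C for 40 h, fluorescence measured at successive time points.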

[5] = A CellTox Green Cytotoxicity Assay to monitor cytotoxicity in HepG2 cells - 16 hour (AID 1224876); note: nearly all actives have a fitted effect of over 45% in size
Procedure, shortened: (§4)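 Read-out is fluorescence of a cyanine dye excluded from live cells that stains DNA of dead HepG2 cells, with signal proportional to cytotoxicity. Plates were read at 0, 8, 16, 24, 32 and 40 h after compound addition.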

[6] = qHTS RealTime-Glo MT Cell Viability Assay in HepG2 cells - 32 hour (AID 1224877); note: nearly all actives have a fitted effect of over 55% in size
Procedure, shortened: (§5)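 Viability was tracked continuously by NanoLuc luminescence from prosubstrate reduced by living HepG2 cells, at successive time points over 40 h of compound exposure. Cells with reagent were preincubated 5 h at 37 °C before compound addition.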

[7] = qHTS RealTime-Glo MT Cell Viability Assay in HEK293 cells - 0 hour (AID 1224880); note: top concentration of the series differs between compounds; nearly all actives have a fitted effect of over 45% in size
Procedure, shortened: as §2

[8] = A CellTox Green Cytotoxicity Assay to monitor cytotoxicity in HEK293 cells - 8 hour (AID 1224884); note: nearly all actives have a fitted effect of over 35% in size
Procedure, shortened: as §3

[9] = qHTS RealTime-Glo MT Cell Viability Assay in HEK293 cells - 8 hour (AID 1224887); note: nearly all actives have a fitted effect of over 50% in size; note: potency is the fitted concentration of half-maximal effect
Procedure, shortened: as §2

[10] = A CellTox Green Cytotoxicity Assay to monitor cytotoxicity in HEK293 cells - 16 hour (AID 1224888); note: nearly all actives have a fitted effect of over 35% in size
Procedure, shortened: as §3

[11] = qHTS RealTime-Glo MT Cell Viability Assay in HepG2 cells - 0 hour (AID 1224889); note: nearly all actives have a fitted effect of over 50% in size
Procedure, shortened: as §5

[12] = A CellTox Green Cytotoxicity Assay to monitor cytotoxicity in HepG2 cells - 8 hour (AID 1224890); note: nearly all actives have a fitted effect of over 45% in size
Procedure, shortened: as §4

[13] = A CellTox Green Cytotoxicity Assay to monitor cytotoxicity in HepG2 cells - 24 hour (AID 1224878); note: nearly all actives have a fitted effect of over 45% in size
Procedure, shortened: as §4

[14] = A CellTox Green Cytotoxicity Assay to monitor cytotoxicity in HepG2 cells - 40 hour (AID 1224879); note: nearly all actives have a fitted effect of over 40% in size; note: potency is the fitted concentration of half-maximal effect
Procedure, shortened: as §4

[15] = A CellTox Green Cytotoxicity Assay to monitor cytotoxicity in HEK293 cells - 32 hour (AID 1224881); note: nearly all actives have a fitted effect of over 40% in size
Procedure, shortened: as §3

[16] = A CellTox Green Cytotoxicity Assay to monitor cytotoxicity in HepG2 cells - 0 hour (AID 1224882); note: nearly all actives have a fitted effect of over 35% in size
Procedure, shortened: as §4

[17] = A CellTox Green Cytotoxicity Assay to monitor cytotoxicity in HepG2 cells - 32 hour (AID 1224883); note: nearly all actives have a fitted effect of over 50% in size
Procedure, shortened: as §4

[18] = qHTS RealTime-Glo MT Cell Viability Assay in HepG2 cells - 16 hour (AID 1224885); note: nearly all actives have a fitted effect of over 50% in size
Procedure, shortened: as §5

[19] = qHTS RealTime-Glo MT Cell Viability Assay in HEK293 cells - 24 hour (AID 1224886); note: nearly all actives have a fitted effect of over 50% in size; note: potency is the fitted concentration of half-maximal effect
Procedure, shortened: as §1

[20] = A CellTox Green Cytotoxicity Assay to monitor cytotoxicity in HEK293 cells - 40 hour (AID 1224871); note: nearly all actives have a fitted effect of over 45% in size
Procedure, shortened: as §3
% is set by controls: 0 for no effect and ±100 for the full control effect.

Cc1cc2c(OCC(CNC(C)(C)C)OC(=O)c3ccccc3)cccc2[nH]1 (configuration not stated)
inactive: Potency [1] | Potency [2] | max response [3] -21.5% | Potency [4] | Potency [5] | Potency [6] | Potency [7] | Potency [8] | Potency [9] | Potency [10] | Potency [11] | Potency [12]

O=C(/C=C/c1ccc(O)c(O)c1)O[C@@H]1C[C@@](OC(=O)/C=C/c2ccc(O)c(O)c2)(C(=O)O)C[C@@H](O)[C@@H]1O
inactive: Potency [1] | Potency [2] | max response [3] 3.32% | Potency [4] | Potency [5] | Potency [6] | Potency [13] | Potency [14] | Potency [7] | Potency [15] | Potency [16] | Potency [17] | Potency [8] | Potency [18] | Potency [19] | Potency [9] | Potency [10] | Potency [11] | Potency [12]

Oc1cccc(Nc2ccccc2)c1
inactive: Potency [2] | Potency [4] | Potency [5] | Potency [6] | Potency [13] | Potency [14] | Potency [7] | Potency [15] | Potency [16] | Potency [17] | Potency [8] | Potency [18] | Potency [10]
active: Potency [1] 22.8 µM | Potency [3] 12.8 µM | Potency [19] 14.4 µM | Potency [9] 11.4 µM

CC(=O)OCCN(CCOC(C)=O)c1ccc(N=Nc2ccc([N+](=O)[O-])cc2C#N)cc1
inactive: Potency [20] | Potency [5] | Potency [6] | Potency [13] | Potency [14] | Potency [15] | Potency [16] | Potency [17] | Potency [8] | Potency [18] | Potency [10] | Potency [11]

CCOC(=O)/C=C/C(=O)OCC
inactive: Potency [1] | Potency [2] | max response [3] 11.5% | Potency [4] | Potency [5] | Potency [6] | Potency [13] | Potency [14] | Potency [7] | Potency [15] | Potency [16] | Potency [17] | Potency [8] | Potency [18] | Potency [19] | Potency [9] | Potency [10] | Potency [11] | Potency [12]

COc1ccccc1N1CCN(CCCCNC(=O)c2ccc(-c3ccc(C(C)=O)cc3)cc2)CC1
inactive: Potency [2] | Potency [4] | Potency [5] | Potency [6] | Potency [7] | Potency [16] | Potency [8] | Potency [18] | Potency [10] | Potency [11]
active: Potency [1] 1.9 µM | Potency [3] 1.9 µM | Potency [14] 26.8 µM | Potency [19] 1.69 µM

C=C/C(C)=C/C/C=C(\C)CCC=C(C)C
inactive: Potency [1] | Potency [2] | max response [3] -7.52% | Potency [4] | Potency [5] | Potency [6] | Potency [13] | Potency [14] | Potency [7] | Potency [15] | Potency [16] | Potency [17] | Potency [8] | Potency [18] | Potency [19] | Potency [9] | Potency [10] | Potency [11] | Potency [12]
